Among the data in PubChem BioAssay (EPA / NIEHS) are outcome and AC50 values, retold here.

Inconclusive results are not listed. Calls of active or inactive are those of the source. How the source made its calls: active means hit-call score of the fitted dose curve at least 0.9, where 1 is the maximum; inconclusive means response in the unintended direction; inactive means score below 0.9.

The nature of experiment [1]: ACEA_AR_agonist_AUC_viability: ACEA Biosciences xCELLigence Real-Time Cell Analysis on Androgen Receptor Agonism for Viability (AID 2283775).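 On AC50: viability read 80 hours after compound addition.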 In short, it runs like this: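 Real-time impedance tracking of 22Rv1 growth, readings every 5 min for 5 h then hourly; area-under-curve viability endpoint at 80 hours, relative to DMSO. Compounds at eight concentrations, 1:4 steps, top 100 uM, n = 2.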

Experiment [2] can be described thus: ACEA_AR_antagonist_AUC_viability: ACEA Biosciences xCELLigence Real-Time Cell Analysis on Androgen Receptor Antagonism for Viability (AID 2283776).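 Further: 22Rv1 human prostate cancer cells growing on impedance electrode plates; hits lower the growth signal relative to DMSO meaning cytotoxicity.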 In short, it runs like this: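 22Rv1 prostate cells, continuous dosing up to 100 uM final (0.5% DMSO max), duplicate plates. Growth measured by impedance; AUC at 80 h, loss of signal vs DMSO.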
Experiment [3] can be described thus: ACEA_ER_AUC_viability: ACEA Biosciences xCELLigence Real-Time Cell Analysis on Estrogen Receptor Agonism for Viability (AID 2283782).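 Further: continuous compound exposure with impedance area under curve over 80 h; hit means loss of impedance signal meaning reduced cell growth or viability.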 In short, it runs like this: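 T-47D human breast cells in phenol red-free RPMI1640 with 10% charcoal-stripped FBS were dosed with an 8-point 1:4 dilution series from 100 uM top final concentration, in duplicate. Impedance-based growth was followed for 80 h; AUC analysed versus DMSO.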

Experiment [4] concerns the target AR (gene 367) (UniProt P10275). In words: ACEA_AR_agonist_80hr: ACEA Biosciences xCELLigence Real-Time Cell Analysis on Androgen Receptor Agonism for Proliferation (AID 2283783).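 Further: hits increase impedance growth signal above DMSO baseline.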 In short, it runs like this: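 22Rv1 human prostate cancer cells were seeded after preconditioning in assay medium and monitored overnight, then dosed in an eight-point 1:4 dilution series from 100 uM (≤0.5% DMSO). Impedance-based growth was read at 80 h, gain-of-signal versus DMSO.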

Experiment [5] addresses AR (gene 367) (UniProt P10275). In words: ACEA_AR_antagonist_80hr: ACEA Biosciences xCELLigence Real-Time Cell Analysis on Androgen Receptor Antagonism for Proliferation (AID 2283787).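 Further: hits lower the impedance growth signal relative to DMSO.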 In short, it runs like this: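 Impedance readout (RT-CES), 80 h post-dose; loss-of-signal vs DMSO baseline. 22Rv1 cells in assay medium. Compounds: 8-pt 1:4 series, max 100 uM final, up to 0.5% DMSO; n = 2.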

AR (gene 367), sequence (P10275 whole entry, looked up): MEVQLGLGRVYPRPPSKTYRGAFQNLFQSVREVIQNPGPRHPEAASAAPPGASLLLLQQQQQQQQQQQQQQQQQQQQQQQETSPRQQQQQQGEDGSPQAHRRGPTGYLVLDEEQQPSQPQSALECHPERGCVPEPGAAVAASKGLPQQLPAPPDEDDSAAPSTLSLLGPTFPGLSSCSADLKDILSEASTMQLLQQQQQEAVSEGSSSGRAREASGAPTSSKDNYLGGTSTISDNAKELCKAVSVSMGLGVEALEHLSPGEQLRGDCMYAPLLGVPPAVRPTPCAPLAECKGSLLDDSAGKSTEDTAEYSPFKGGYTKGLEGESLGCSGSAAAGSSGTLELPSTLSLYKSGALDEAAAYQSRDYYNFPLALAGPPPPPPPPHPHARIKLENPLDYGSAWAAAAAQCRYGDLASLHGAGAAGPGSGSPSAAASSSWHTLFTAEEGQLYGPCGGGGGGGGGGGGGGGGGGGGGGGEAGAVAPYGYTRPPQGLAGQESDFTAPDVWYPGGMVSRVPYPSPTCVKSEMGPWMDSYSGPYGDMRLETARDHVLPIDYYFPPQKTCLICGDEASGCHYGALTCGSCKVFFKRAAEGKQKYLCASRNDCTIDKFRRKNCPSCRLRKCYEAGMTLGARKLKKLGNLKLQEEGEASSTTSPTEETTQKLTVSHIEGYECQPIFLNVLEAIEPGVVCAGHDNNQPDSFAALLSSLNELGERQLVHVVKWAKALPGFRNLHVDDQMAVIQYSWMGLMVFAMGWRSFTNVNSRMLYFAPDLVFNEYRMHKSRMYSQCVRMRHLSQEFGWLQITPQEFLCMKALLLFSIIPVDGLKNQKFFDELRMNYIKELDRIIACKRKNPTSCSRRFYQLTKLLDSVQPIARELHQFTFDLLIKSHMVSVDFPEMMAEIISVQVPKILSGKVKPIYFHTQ

As for `CN=C=S`, the compound was called inactive in experiment [1] and in experiment [2].

Consider `CC1(C)C(C(=O)OC(C#N)c2cccc(Oc3ccccc3)c2)C1(C)C` (stereo not drawn), for which the values for the AC50 in experiment [1] and in experiment [3] were 50 µM (active) and 89.4 µM (active), respectively.

Consider `CC(C)Oc1cccc(NC(=O)c2ccccc2C(F)(F)F)c1`, for which the call in experiment [1] and in experiment [3] was inactive.

Consider `N#Cc1c[nH]cc1-c1cccc2c1OC(F)(F)O2`, for which the AC50 in experiment [1] is 32.5 µM (active). Also, in experiment [3], the outcome was inactive.

Consider `CCSC(=O)N1CCCCCC1`, for which the result in experiment [1] and in experiment [3] was inactive.

With `CC1(C)CON(Cc2ccccc2Cl)C1=O`, the outcome in experiment [1] was inactive. Also, in experiment [2], the concentration at half-maximal activity (AC50) is 18.6 µM (active).

On to `CCOc1cc(C(C)(C)C)ccc1C1COC(c2c(F)cccc2F)=N1` (stereo not drawn), for which the figures for the concentration at half-maximal activity (AC50) (in experiment [1]; in experiment [3]; with AR (gene 367) [5]) were 24 µM (active), 51.2 µM (active) and 13.2 µM (active), respectively. In addition, the compound was classed as inactive in the experiment with AR (gene 367) [4].

As to `CC(C)N1C(=O)N(c2ccccc2)CSC1=NC(C)(C)C`, the AC50 in experiment [1] was 28.9 µM (active); in experiment [3], 89.6 µM (active); in the experiment with AR (gene 367) [5] it was 50 µM (active).

In the case of `O=C(O)c1c(Cl)ccc2cc(Cl)cnc12`, the compound was called inactive in experiment [3].

Regarding `CNC(=O)Oc1cccc2ccccc12`, the compound was called inactive in experiment [3].

In the case of `CCCCC(O)(Cn1cncn1)c1ccc(Cl)cc1Cl` (stereo not drawn), the half-maximal activity concentration (AC50) in experiment [1] was 69.8 µM (active); in experiment [2], 50 µM (active); in experiment [3], 75.5 µM (active); with AR (gene 367) [5] it was 57.3 µM (active). Further, the outcome with AR (gene 367) [4] was inactive.

In the case of `O=C(Nc1ccccc1-c1ccc(Cl)cc1)c1cccnc1Cl`, the AC50 in experiment [1] was 61.3 µM (active). The compound was classed as inactive in experiment [3].

As for `COC(=O)N(C(=O)N1CO[C@@]2(C(=O)OC)Cc3cc(Cl)ccc3C2=N1)c1ccc(OC(F)(F)F)cc1`, the AC50 in experiment [1] was 18.3 µM (active); in experiment [2], 18.5 µM (active); in experiment [3], 69.2 µM (active); with AR (gene 367) [5] it was 40 µM (active).

Take `Nc1c(Cl)c(Cl)nc(C(=O)O)c1Cl`: the result in experiment [1], in experiment [2] and in experiment [3] was inactive.

`CCCCOCN(C(=O)CCl)c1c(CC)cccc1CC`: the AC50 in experiment [1] is 85.2 µM (active); in experiment [3] it was 87.6 µM (active); with AR (gene 367) [4] it was 10.5 µM (active); with AR (gene 367) [5], 75.7 µM (active).

For `COc1cc(Cl)c(OC)cc1Cl`, the result in experiment [1] and in experiment [3] was inactive.

`CCCN(CC)CC1COC2(CCC(C(C)(C)C)CC2)O1` (stereo not drawn): the results for the concentration at half-maximal activity (AC50) in experiment [1], in experiment [2] and in experiment [3] were 77.3 µM (active), 77.7 µM (active) and 81 µM (active), respectively.

With `CC(C)N1C(=O)c2ccccc2NS1(=O)=O`, the result in experiment [1], in experiment [2] and in experiment [3] was inactive.

With `CNC(=O)N(C)c1nnc(C(C)(C)C)s1`, the outcome in experiment [1], in experiment [2] and in experiment [3] was inactive.

Regarding `Cc1cc(C)nc(Nc2ccccc2)n1`, the compound was classed as inactive in experiment [1] and in experiment [3].

On to `CS(=O)(=O)c1cc(C(F)(F)F)ccc1C(=O)c1cnoc1C1CC1`, for which, in experiment [3], the call was inactive.
